Shn3 3UTR inh – reduces Shn3 3'UTR luciferase signal in osteoblasts; Clone20 osteoblast Shn3 3'UTR firefly luciferase, 24 h; inhibition, % at 12.5 µM; 360,000 tested, 0.52% active;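 active = mean inhibition of at least 75% with every replicate also reaching 75%; inconclusive = mean inhibition at least 75% but some replicate below; inactive = mean inhibition below 75%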
697 NFkB inh – inhibitors of the PMA/ionomycin-induced NF-kB reporter in 697 B cells; 697 B-cell NF-kB luciferase reporter, 16 h; inhibition, % at 4 µM; 330,000 tested, 0.33% active; AID 435022; in the data active = inhibition above about 35%
Jurkat NFkB inh – lowers PMA/ionomycin-induced NF-kB signal in Jurkat cells | PMA/ionomycin-induced NF-kB luciferase reporter, luminescence | inhibition, % at 4 µM | 330,000 tested, 0.53% active | AID 435003; in the data active = inhibition above about 50%
aSyn UTR inh – MLPCN primary screen, SNCA 5' untranslated region; alpha-synuclein 5'UTR reporter, inhibitor activity; inhibition, % (tested at 7.5 µM); 300,000 tested, 0.82% active; AID 1813; in the data active = inhibition above about 60%; inconclusive = no clear call, values can overlap the other calls;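 also: H4 neuroglioblastoma cells stably carrying SNCA 5'UTR luciferase fusion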
TAG inh – triacylglycerol accumulation inhibition; inhibition, % at 12.5 µM; 230,000 tested, 0.66% active; H9c2 cells, Nile Red lipid (TAG) fluorescence; cells loaded with 200 µM oleic acid;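 active = pattern-corrected inhibition of lipid staining of at least 50% with the nuclear-stain viability signal not falling by more than 50%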
Gli-Sufu antag – blocks Gli-Sufu signaling in a luciferase reporter; 340,000 tested, 0.74% active; inhibition, % at 5 µM; Sufu-KO-LIGHT fibroblasts, Gli luciferase reporter luminescence;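 active = inhibition above about 55%, limit read from the data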
Jurkat NFkB conf – lowers PMA/ionomycin-induced NF-kB signal in Jurkat cells. AID 435020. 2,700 tested, 27% active. Jurkat NF-kB luciferase, 16 h. inhibition, % at 4 µM. shares compounds with Jurkat NFkB inh;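 active = inhibition reaching about 45% at 4 µM in either replicate, limit read from the data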
Hits are given with their value; - = inactive; ? = inconclusive; . = no result shown. An excerpt weighted towards active compounds, which were near 2.3% of everything screened.

SMILES | Shn3 3UTR inh | 697 NFkB inh | Jurkat NFkB inh | aSyn UTR inh | TAG inh | Gli-Sufu antag | Jurkat NFkB conf
CCc1sc(C(=O)N2CCc3ccccc32)cc1C | - | - | - | - | - | - | -
CCC(=O)NC(c1cccs1)c1ccc2cccnc2c1O (stereo not drawn) | - | - | 63.2 | 79.6 | - | 81.4 | 47.0
COc1ccccc1C1C(C(C)=O)=C(O)C(=O)N1c1ccc(O)cc1 (stereo not drawn) | - | - | - | - | . | - | .
CCOC(=O)c1nnc(-c2ccc(C)cc2)nc1Oc1ccc(Cl)cc1Cl | - | - | - | - | - | - | .
COc1ccc(/C=C2/C(=O)OCc3cc(OC)c(OC)cc32)cc1 | - | - | 55.3 | - | . | - | 47.8
Cc1onc(-c2ccccc2)c1C(O)c1ccc(F)cc1 (stereo not drawn) | - | - | - | - | . | - | .
COC(=O)c1cccc(NC(=O)NC(=O)c2ccc(Cl)cc2)c1 | - | - | 86 | - | - | - | -
COc1ccc(NC(=O)C(=O)NCC(c2ccco2)N2CCc3ccccc32)cc1 (stereo not drawn) | - | - | 64 | 85 | - | - | -
NC(=S)N=Nc1c(O)n(Cc2ccc(Br)cc2)c2ccccc12 | - | - | 60 | 64 | . | - | -
CC(=O)Oc1ccc2c(c1)OC(c1ccccc1)CC21CC(C)(C)NC(=S)N1 (stereo not drawn) | - | - | - | - | - | - | .
O=C(Nc1nc2c(s1)CCCC2)c1ccc(Br)s1 | - | - | - | - | . | - | -
O=S(=O)(Nc1cccc2cccnc12)c1ccccc1 | - | - | 101 | - | . | - | -
COc1cc(C2CC(=O)C3=C(C2)Nc2ncnn2C3c2cccs2)cc(OC)c1OC (stereo not drawn) | - | - | - | - | - | - | .
CCc1ccc(N(CC(=O)NCc2ccc(OC)cc2)C(=O)CCC(=O)Nc2ccccn2)cc1 | - | - | - | - | . | - | .
Cc1cc(NCCCn2ccnc2)n2ncc(-c3ccc(Cl)cc3)c2n1 | - | - | - | ? | . | - | -
CCC1(CC)CNC(=O)NC1=O | - | . | . | . | - | - | .
Cc1sc(NC(=O)c2ccccc2)c(C(=O)NC(C)C)c1C | - | - | - | - | . | - | .
CCOc1ccc2[nH]cc(C(=O)NCc3ccc(F)cc3)c(=O)c2c1 | - | - | - | - | - | . | .
COc1ccc(C(=O)NC2CCCc3ccccc32)cc1[N+](=O)[O-] (stereo not drawn) | - | - | 54 | - | . | - | -
COc1ccc(N=Nc2cc(C)ccc2O)cc1 | - | - | - | - | - | - | -
COc1ccc(-c2cn3cc(C)ccc3n2)cc1OC | - | - | - | - | - | - | .
CC[C@@H](C)[C@H](CN[C@H](CNC)C(C)C)NC[C@@H](C)c1ccc(CC(C)C)cc1 | - | - | - | - | 127 | - | .
C=CCn1c(SCc2cc(C(C)=O)ccc2OCC)nc2ccccc2c1=O | - | - | 58 | 104 | . | - | -
Cc1cc(C(=O)Nc2cccc(C(=O)O)c2)oc1C | - | - | 56 | 87 | - | - | -
Cc1cc(NC(=O)CCC(=O)N(c2ccccc2)C(C(=O)NC(C)(C)C)c2ccccc2Cl)no1 (stereo not drawn) | - | - | - | - | . | - | .
SMILES | Shn3 3UTR inh | 697 NFkB inh | Jurkat NFkB inh | aSyn UTR inh | TAG inh | Gli-Sufu antag | Jurkat NFkB conf
COc1ccc(-c2csc3ncnc(Sc4nnnn4C)c23)cc1 | - | - | - | . | - | - | .
COc1cccc(/C=C/C(=O)NNC(=O)c2ccncc2)c1OC | - | - | - | . | - | - | .
Cc1cc(C)cc(NC(=O)c2cc(Cl)sc2Cl)c1 | - | - | - | - | . | - | .
O=S1(=O)N=C(Nc2nncs2)c2ccccc21 | - | - | - | - | . | - | .
COc1ccc(OC)c(NC(=S)NC(=O)c2ccc(Br)o2)c1 | - | - | - | - | - | - | .
COc1ccccc1N(Cc1ccccc1)S(=O)(=O)c1cccc(C(=O)Nc2ccc(C)cn2)c1 | - | - | - | - | - | - | .
O=C(COC(=O)C1CC1)Nc1ccc(OC(F)F)cc1 | - | - | - | - | - | - | .
COCCN(C(=O)Nc1ccc(F)cc1F)c1nc2ccccc2s1 | - | - | - | - | . | - | .
Cc1csc(NC(=O)CSc2nnc(-c3ccc(Cl)cc3)n2N)n1 | - | - | - | - | . | - | .
O=C(Oc1c(CN2CCOCC2)cc(Cl)c2cccnc12)c1ccc(F)cc1 | - | - | - | 65 | . | - | .
Cc1ccc(NC(=S)N=Nc2c(O)n(C)c3ccc(S(=O)(=O)N4CCOCC4)cc23)cc1C | - | - | - | 77 | . | - | .
CN(CC#CC1(O)c2ccccc2-c2ccccc21)Cc1ccccc1 | - | - | - | - | . | - | .
CC1=C(/C=C/C(=O)O)C(C)(C)CCC1 | - | - | - | - | - | - | .
O=C(CN(C(=O)CCC(=O)Nc1nccs1)c1cccc(F)c1)NCC1CCCO1 (stereo not drawn) | - | - | - | - | - | - | .
O=C(CC(Nc1ccc(F)cc1)C(=O)O)c1ccccc1 (stereo not drawn) | - | - | - | - | - | - | -
Cc1ccc(NC(=O)CC2SCCNC2=O)cc1Cl (stereo not drawn) | - | - | - | - | . | - | .
CCCCn1c(=O)c(CCC(=O)O)nc2ccccc21 | - | - | - | - | - | - | .
CC(=O)Nc1ccc(NS(=O)(=O)c2ccc3c(c2)n(C)c(=O)n3C)cc1 | - | - | - | - | - | - | .
O=C(O)/C=C/c1cnc2ccccc2n1 | - | - | - | - | - | - | .
COc1cccc([C@@H]2Oc3ccc(OC)cc3C(=O)[C@H]2O)c1 | - | - | - | - | - | - | -
CCOC(=O)c1cnc2c(-c3ccccc3)cnn2c1N | - | - | - | - | - | - | -
CC1(C)Cc2nc3sc4c(=O)n(CC(=O)NCc5ccccc5)cnc4c3cc2CO1 | - | - | 61 | - | . | - | -
Cc1cccc(NC(=O)CC2C(=O)NCCN2C(=S)Nc2ccccc2)c1 (stereo not drawn) | - | - | - | - | . | - | .
CCCCN1C(=O)C(O)(CC(=O)c2c(C)coc2C)c2ccccc21 (stereo not drawn) | - | - | - | - | - | - | .
Cc1cc(C(=O)Nc2nc3c(s2)CCCC3)cs1 | - | - | - | - | . | - | -
SMILES | Shn3 3UTR inh | 697 NFkB inh | Jurkat NFkB inh | aSyn UTR inh | TAG inh | Gli-Sufu antag | Jurkat NFkB conf
Cc1ccc(-c2nnc(N3CCN(c4ccccn4)CC3)c3ccccc23)cc1 | - | - | - | - | - | - | .
O=C(CCCN1C(=O)c2ccccc2C1=O)Nc1nccs1 | - | - | - | - | . | - | .
Cc1cc2nc(-c3ccc(SCC(=O)Nc4ccc(S(=O)(=O)NC5CC5)cc4)nc3)[nH]c2cc1C | - | - | - | - | . | - | -
CCOc1ccc(S(=O)(=O)Nc2cccc(C(=O)N3CCN(c4cccc(OC)c4)CC3)c2)cc1 | - | - | - | - | - | - | .
CN(C)S(=O)(=O)c1cccc(NC(=O)COC(=O)c2ccc3ccccc3n2)c1 | - | - | 60 | . | - | - | -
Cc1cc(NC(=O)COC(=O)c2ccc(S(=O)(=O)N3CCCc4ccccc43)cc2)no1 | - | - | 51.5 | - | - | - | -
CN(C)c1cc[n+](CC(=O)Nc2ccc(Oc3ccccc3)cc2)cc1 | - | - | 85 | - | . | - | -
CC(=O)c1ccc(NC(=O)Nc2ccc(Cl)cc2)cc1 | - | - | - | - | . | - | -
Cc1cccc(NC(=O)c2cc3ccccc3o2)c1 | - | - | - | - | . | - | -
COc1ccc(NC(=O)C(=O)NCC2CCCN2S(=O)(=O)c2ccc(C)cc2)cc1 (stereo not drawn) | - | - | 76 | 91 | - | 69 | 64

From PubChem BioAssay
